VHR inh abs – blocks human VHR1 dual specificity phosphatase; P51452; recombinant VHR phosphatase, pNPP absorbance; inhibition, % at 13.3 µM; 0.52% of 290,000 active; in the data active means inhibition above about 50%
3CLpro inhibitor – SARS-CoV 3CLpro protease inhibition | recombinant SARS-CoV 3CLpro, quenched FRET peptide cleavage | inhibition, % at 6 µM | 0.14% of 290,000 active | AID 1706; in the data active means inhibition above about 12%
BoNT-F LC inh – inhibitors of Botulinum neurotoxin F light chain protease; Multiplex microsphere protease cleavage assay, flow cytometry; inhibition, % at 10 µM; 0.22% of 360,000 active; in the data active means inhibition above about 35%, passing the limit was not always enough; inconclusive means no clear call, values can overlap the other calls; further: plate controls were buffer without enzyme for full effect and enzyme alone for no effect
BoNT-A LC inh2 – blocks Botulinum neurotoxin A light chain protease; multiplex microsphere protease substrate cleavage, flow cytometry; inhibition, % at 10 µM; 0.17% of 360,000 active; AID 588499; further: plate controls were buffer without enzyme for full effect and enzyme alone for no effect
Anthrax LF inh2 – blocks Bacillus anthracis lethal factor protease | 0.12% of 360,000 active | P15917 | multiplex microsphere protease cleavage assay, LF | inhibition, % at 10 µM; further: plate controls were buffer without enzyme for full effect and enzyme alone for no effect
Target sequence (P15917 whole entry, looked up): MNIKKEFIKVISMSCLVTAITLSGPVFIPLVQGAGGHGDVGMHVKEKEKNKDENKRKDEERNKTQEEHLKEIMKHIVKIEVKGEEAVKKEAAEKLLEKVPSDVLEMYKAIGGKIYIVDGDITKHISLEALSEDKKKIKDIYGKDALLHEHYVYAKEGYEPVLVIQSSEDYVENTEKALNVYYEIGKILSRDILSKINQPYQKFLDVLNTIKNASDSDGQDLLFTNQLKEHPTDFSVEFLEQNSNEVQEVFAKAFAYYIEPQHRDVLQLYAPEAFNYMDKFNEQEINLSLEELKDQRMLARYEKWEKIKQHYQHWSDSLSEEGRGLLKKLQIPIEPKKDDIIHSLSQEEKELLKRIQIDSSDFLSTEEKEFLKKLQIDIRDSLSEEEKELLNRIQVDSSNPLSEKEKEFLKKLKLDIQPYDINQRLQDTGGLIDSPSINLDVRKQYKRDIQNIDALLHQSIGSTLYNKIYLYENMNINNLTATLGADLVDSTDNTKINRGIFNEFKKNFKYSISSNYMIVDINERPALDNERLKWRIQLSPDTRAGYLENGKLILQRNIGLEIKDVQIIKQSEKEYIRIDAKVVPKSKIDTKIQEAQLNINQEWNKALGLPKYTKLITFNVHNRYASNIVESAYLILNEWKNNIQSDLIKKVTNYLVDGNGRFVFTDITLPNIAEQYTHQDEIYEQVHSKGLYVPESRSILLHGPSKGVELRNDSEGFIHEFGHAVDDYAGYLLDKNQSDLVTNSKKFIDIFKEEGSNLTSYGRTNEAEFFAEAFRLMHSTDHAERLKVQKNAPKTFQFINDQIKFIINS
Bead autofluor – flagged as autofluorescent in microsphere protease counterscreen; compound autofluorescence counterscreen, microsphere flow cytometry; stronger effect = higher value; fluorescence intensity (no concentration beside the values); 3.1% of 360,000 active; in the data active means fluorescence intensity above about 16000; inconclusive means no clear call, values can overlap the other calls
* marks the source's active call; other numbers are inactive results. Only some compounds are listed: those with a hit (about 3.9% of all), similar ones and a draw of the others. Unless noted, no stated cut-off is given here; in the data, active means inhibition above about 30%; inconclusive means no clear call, values can overlap the other calls; inactive means below that.

How did CC1CCCCC1N1CN=C(Nc2nc3ccccc3s2)NC1 (stereo not drawn) do in these assays?
VHR inh abs: 23.7; 3CLpro inhibitor: -6.3; BoNT-F LC inh: -2.9; BoNT-A LC inh2: -2.0; Anthrax LF inh2: -0.7; Bead autofluor: 23381*

What do the screens show for `O=C1CSC(c2ccc([N+](=O)[O-])cc2)N1c1ccc(O)cc1` (stereo not drawn)?
VHR inh abs: 56.9*; 3CLpro inhibitor: -2.6; BoNT-F LC inh: 7.2; BoNT-A LC inh2: -3.0; Anthrax LF inh2: 5.0; Bead autofluor: 3391

How did COCCNC(=O)C1(C)CCCN(Cc2cn(C)c3ccccc23)C1 (stereo not drawn) do in these assays?
BoNT-F LC inh: 2.4; BoNT-A LC inh2: 0.1; Anthrax LF inh2: -0.2; Bead autofluor: 3656

How did O=c1/c(=C/c2ccc(O)c([N+](=O)[O-])c2)sc2nc3ccccc3n12 do in these assays?
VHR inh abs: 75.4*; 3CLpro inhibitor: 5.7; BoNT-F LC inh: -8.6; BoNT-A LC inh2: -0.5; Anthrax LF inh2: 0.2; Bead autofluor: 4295

What do the screens show for `CCOc1ccccc1-n1c(COc2ccc(C)cc2)nnc1SCC(N)=O`?
VHR inh abs: 10.5; 3CLpro inhibitor: -5.5; BoNT-F LC inh: 0.5; BoNT-A LC inh2: 0.8; Anthrax LF inh2: -2.2; Bead autofluor: 22748*

What do the screens show for `COc1ccc(N2CCN(C(c3cccs3)C(C)NS(=O)(=O)c3ccccc3)CC2)cc1` (stereo not drawn)?
VHR inh abs: -7.3; 3CLpro inhibitor: 0.8; BoNT-F LC inh: -7.4; BoNT-A LC inh2: -2.4; Anthrax LF inh2: -10.6; Bead autofluor: 16688*

How did CCN(CC)C(=O)CSc1nc2c(sc(=S)n2Cc2ccco2)c(=O)n1-c1ccccc1 do in these assays?
VHR inh abs: 17.6; 3CLpro inhibitor: 8.4; BoNT-F LC inh: -1.8; BoNT-A LC inh2: -0.3; Anthrax LF inh2: -2.0; Bead autofluor: 20976*

How did O=C(NCc1ccco1)c1noc2c1CCCCC2 do in these assays?
VHR inh abs: 9.1; 3CLpro inhibitor: -1.0; BoNT-F LC inh: -5.5; BoNT-A LC inh2: -2.1; Anthrax LF inh2: -7.9; Bead autofluor: 16534*

What do the screens show for `O=C(NCCc1ccc(Cl)cc1)c1ccc2[nH]c(=O)c(=O)[nH]c2c1`?
VHR inh abs: 10.4; 3CLpro inhibitor: 1.7; BoNT-F LC inh: 0.9; BoNT-A LC inh2: -0.1; Anthrax LF inh2: -0.8; Bead autofluor: 5701

Results for Nc1c(S(=O)(=O)c2cc(Cl)ccc2Cl)c2nc3ccccc3nc2n1CCN1CCOCC1 ?
VHR inh abs: 24.3; 3CLpro inhibitor: -1.1; BoNT-F LC inh: 1.5; BoNT-A LC inh2: inconclusive; Anthrax LF inh2: -0.8; Bead autofluor: 24321*

How did C=CCn1c(Cc2c[nH]c3ccccc23)nnc1SCC(=O)NCc1ccccc1 do in these assays?
VHR inh abs: 9.1; 3CLpro inhibitor: 0.9; BoNT-F LC inh: -3.0; BoNT-A LC inh2: -1.6; Anthrax LF inh2: -3.4; Bead autofluor: 23009*

What do the screens show for `Cc1ccc2nc(C)cc(C(=O)NC3CCCCCC3)c2c1`?
BoNT-F LC inh: 1.5; BoNT-A LC inh2: -0.3; Anthrax LF inh2: -7.7; Bead autofluor: 2914

Results for O=C(CCCl)Nc1cc(SCCO)cc([N+](=O)[O-])c1 ?
VHR inh abs: 16.6; 3CLpro inhibitor: -1.4; BoNT-F LC inh: -1.5; BoNT-A LC inh2: -0.8; Anthrax LF inh2: -1.6; Bead autofluor: 20902*

Results for CCC(=O)/C=C1/Sc2ccc(OC)cc2N1CCO ?
VHR inh abs: 11.1; 3CLpro inhibitor: -1.4; BoNT-F LC inh: -5.8; BoNT-A LC inh2: -1.5; Anthrax LF inh2: -0.8; Bead autofluor: 5619

Results for CCCCN1C(=O)C(=O)N(CC(=O)Nc2cc(OCC)c(N3CCOCC3)cc2OCC)C1=O ?
VHR inh abs: 24.2; 3CLpro inhibitor: 4.4; BoNT-F LC inh: -4.7; BoNT-A LC inh2: -0.7; Anthrax LF inh2: -3.7; Bead autofluor: 3216

How did Cc1cc(C)cc(NC(=O)NC(C)C2CCCO2)c1 (stereo not drawn) do in these assays?
VHR inh abs: 3.6; 3CLpro inhibitor: 4.8; BoNT-F LC inh: -3.4; BoNT-A LC inh2: -0.4; Anthrax LF inh2: -1.6; Bead autofluor: 1929

How did C[C@@H]1CN([C@@H](C)CO)C(=O)c2cc(Br)cnc2O[C@H]1CN(C)C(=O)C1CC1 do in these assays?
BoNT-F LC inh: -2.0; BoNT-A LC inh2: 0.4; Anthrax LF inh2: -4.1; Bead autofluor: 3347

Bioassay records (PubChem)
